Measured values published in PubChem BioAssay AID1347139 (National Center for Advancing Translational Sciences (NCATS), 2019).
This is one part of the list. Results filed as inconclusive are left out. Active and inactive are the calls of the source. Calls follow the shape of the dose curve; as a rule, active = well fitted inhibition curve with a large enough effect; inconclusive = small, poorly fitted or top-dose-only effect; inactive = no such curve, though single readings can be large or run the other way.

test: qHTS of pediatric cancer cell lines to identify multiple opportunities for drug repurposing: Orthogonal 3D viability screen for TC32 cells; conditions: TC32 3D spheroid viability, PI/Hoechst imaging, 72 h; series mostly up to 30.7 µM; activity change, negative = less viable: at the top concentration
From the text: Drug repurposing or repositioning has been offered as a strategy for drug development in oncology programs. This approach has special potential for childhood cancers and other rare or orphan diseases, where the expected return on new drug development has been a disincentive to pharmaceuticals. […] In this project we exploit the poly-pharmacology of drugs to discover new indications via phenotypic screening of a panel of 19 well-characterized cell lines derived from solid tumors seen in children and adolescents. The goal is to identify approved drugs with previously unrecognized anticancer properties that has the potential to reveal new mechanisms and biological processes involved in carcinogenesis or drug resistance. We employed a titration-based paradigm (quantitative high-throughput screening or qHTS), where all compounds were tested at multiple concentrations for their effect on cell viability. Concentration-response curves (CRCs) were derived directly from the primary screen, and both potency and efficacy values were used to identify compounds with robust bioactivity profiles. […] These two assays will be used to validate active compounds and assess the correlation of compound's potency in 2D vs 3D cultures on selected cell lines. Assay Submitter: Nathalia J. Martinez, National Center for Advancing Translational Sciences, National Institutes of Health, Rockville, MD, USA; email: natalia.martinez@nih.gov Shen, M et al. Quantitative high-throughput phenotypic screening of pediatric cancer cell lines identifies multiple opportunities for drug repurposing. Oncotarget 2017 Dec 19;9(4):4758-4772. PMID 29435139.
The cells were obtained from University of North Carolina (UNC), Pediatric Preclinical Testing Program (PPT), and Coriell Institute (CI). qHTS viability in 3D culture: Cells were assayed in phenol red-free growth media at a density of 1,000 cells/well, with the exception of Daoy, and SH-N-SH which were assayed at 1,500 cells/ well. Thirty muL of cells were dispensed into 384-well, ULA, round bottom plates (Corning) using a Multidrop dispenser. Plates were spun down at 1,000 rpm for 1 min and incubated at 37 degrees C, 5% CO2, under a humidified atmosphere for either 24 (Daoy) or 48 hours (all other cell lines) to allow spheroid formation. Ninety-two nanoliter of compounds and controls (neutral control DMSO or positive control bortezomib at final concentrations of 0.5 µM) were subsequently transferred via GNF Pintool. Plates were sealed using a breathable seal (Diversified Biotech, Dedham, MA) and incubated for 72 hours at 37 degrees C. Spheroid viability was first determined by high-content imaging using Hoechst 33342 and Propidium Iodide (PI, ThermoFisher Scientific), followed by addition of CellTiter-Glo 3D (Promega). Specifically, 3 µL/well of PBS containing a 1:500 dilution of both dyes was dispensed using Multidrop. Dyes were incubated for 1 hour before imaging using the Celigo Image Cytometer. Then, 20 µl of CellTiter-Glo 3D were added per well. Plates were incubated for 30 min at RT on a VWR microplate shaker (300 rpm) and analyzed for luminescence intensity using a ViewLux High-throughput CCD imager equipped with clear filters. Image analysis was done using the Celigo Tumorsphere 1+2+3 application software as previously described. […] The data were exported to Excel, and the average fluorescent intensities were used to calculate the ratio of PI over Hoechst, which was used to quantify viability. […]

SMILES	Potency	activity change, negative = less viable
COC(=O)Nc1nc2ccc(Sc3ccccc3)cc2[nH]1	810 nM (active)	
CC(NCc1ccc2c(c1)nc(NC(=O)c1ccc(-c3cn[nH]c3)s1)n2CC(C)(C)O)C(C)(C)C (stereo not given)	1620 nM (active)	
CC[C@H]1CN2CCc3cc(OC)c(OC)cc3[C@@H]2C[C@@H]1C[C@H]1NCCc2cc(OC)c(OC)cc21	323 nM (active)	
CC[C@]1(O)C[C@@H]2CN(CCc3c([nH]c4ccccc34)[C@@](C(=O)OC)(c3cc4c(cc3OC)N(C)[C@H]3[C@@](O)(C(=O)OC)[C@H](OC(C)=O)[C@]5(CC)C=CCN6CC[C@]43[C@@H]65)C2)C1	32.3 nM (active)	
C=C1C(=CC=C2CCC[C@]3(C)[C@@H]([C@H](C)C=C[C@H](C)C(C)C)CC[C@@H]23)C[C@@H](O)C[C@@H]1O		-17.7% (inactive)
